Data published in PubChem BioAssay (NCI).
The panel holds about 79,000 compounds, 15% with a hit somewhere; the sample as a whole holds those more often. The source made the active and inactive calls. Cut-off read from the data, not from the text of the source: active = growth inhibition above about 70%; inactive = the rest.

Legend:
[1] = NCI Yeast Anticancer Drug Screen. Data for the mec2-1 strain (AID 157); conditions: S. cerevisiae mec2-1 strain, active compounds read high
Summary of the method: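 Mutant yeast (mec2-1) grown with compound; growth inhibition relative to vehicle control reported.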

[2] = NCI Yeast Anticancer Drug Screen. Data for the sgs1 mgt1 strain (AID 161);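 note: 0% = growth of cultures given vehicle only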; conditions: S. cerevisiae sgs1 mgt1 strain, active compounds read high
Summary of the method: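 Percent growth inhibition was derived by comparing compound-exposed mutant yeast with vehicle-exposed cultures. The strain carries alterations in DNA damage repair.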

[3] = NCI Yeast Anticancer Drug Screen. Data for the CLN2oe strain (AID 163);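 note: 0% = growth of vehicle-only control cultures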; conditions: S. cerevisiae CLN2oe strain, active compounds read high
Summary of the method: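 Compounds are applied to yeast harbouring a defined cell-cycle control change; reduced growth compared with vehicle-treated controls gives the value.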

[4] = NCI Yeast Anticancer Drug Screen. Data for the cln2 rad14 strain (AID 165);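 note: 0% = growth equal to vehicle treated cultures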; conditions: S. cerevisiae cln2 rad14 strain, active compounds read high
Summary of the method: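 Readout is yeast growth inhibition versus vehicle-treated controls, using a strain with cln2 and rad14 alterations exposed to compound.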

[5] = NCI Yeast Anticancer Drug Screen. Data for the bub3 strain (AID 167); conditions: S. cerevisiae bub3 mutant strain, active compounds read high
Summary of the method: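 Steps: expose the mutant yeast strain to compound; grow alongside vehicle-treated cultures; measure growth; express inhibition against the vehicle cultures.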

[6] = NCI Yeast Anticancer Drug Screen. Data for the wt2 strain (AID 169);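 note: 0% = growth of vehicle-treated yeast cultures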; conditions: S. cerevisiae wt2 strain growth inhibition, active compounds read high
Summary of the method: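 Against vehicle-treated controls, the growth of yeast exposed to each compound was compared, and the inhibition was recorded.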

[7] = NCI Yeast Anticancer Drug Screen. Data for the mlh1 strain (AID 171);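 note: 0% = growth of vehicle-treated control cultures of the same strain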; conditions: S. cerevisiae mlh1 strain growth inhibition, active compounds read high
Summary of the method: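 Measured: yeast growth. Reference: vehicle-treated controls. Organism: strain with a defined alteration affecting DNA damage repair or cell cycle control, treated with compound.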

[8] = NCI Yeast Anticancer Drug Screen. Data for the mlh1 rad18 strain (AID 175); conditions: S. cerevisiae mlh1 rad18 strain growth inhibition, active compounds read high
Summary of the method: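 Genetically defined yeast (DNA repair-deficient) exposed to compounds; growth inhibition determined relative to vehicle.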

[9] = NCI Yeast Anticancer Drug Screen. Data for the rad18 strain (AID 177); conditions: S. cerevisiae rad18 mutant growth inhibition, active compounds read high
Summary of the method: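 Vehicle-treated cultures served as the baseline for scoring compound-induced growth inhibition in DNA-repair-mutant yeast.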

[10] = NCI Yeast Anticancer Drug Screen. Data for the rad52 strain (AID 147);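 note: 0% = growth of vehicle-treated control cultures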; conditions: S. cerevisiae rad52 mutant growth inhibition, active compounds read high
Summary of the method: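 The repair-mutant yeast strain was incubated with compounds, then growth was read and inhibition derived relative to vehicle.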

[11] = NCI Yeast Anticancer Drug Screen. Data for the wt1 strain (AID 149);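 note: 0% = growth of vehicle-treated wt1 cultures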; conditions: S. cerevisiae wt1 strain (SPY 50644) growth inhibition, active compounds read high
Summary of the method: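 Compounds are added to wt1 yeast cultures. Growth is then measured. Inhibition is expressed relative to vehicle-treated controls.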

[12] = NCI Yeast Anticancer Drug Screen. Data for the rad50EPP+ strain (AID 151);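 note: 0% = growth of vehicle-treated control cultures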; conditions: S. cerevisiae rad50 mutant strain, active compounds read high
Summary of the method: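 Vehicle-normalised growth inhibition; rad50EPP+ yeast strain, altered in DNA damage repair, compound-treated.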

[13] = NCI Yeast Anticancer Drug Screen. Data for the mgt1 strain (AID 153); conditions: S. cerevisiae mgt1 mutant growth inhibition, active compounds read high
Summary of the method: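 Vehicle-normalized growth inhibition is determined in mgt1 yeast, a strain selected for a defined alteration in DNA repair or cell cycle control.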

[14] = NCI Yeast Anticancer Drug Screen. Data for the rad50 strain (AID 155);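 note: 0% = growth of vehicle-only cultures of the same strain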; conditions: S. cerevisiae rad50 strain growth inhibition, active compounds read high
Summary of the method: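 Inhibition values express reduced yeast growth in compound-treated cultures relative to vehicle-treated controls.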

[15] = NCI Yeast Anticancer Drug Screen. Data for the sgs1 strain (AID 173);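 note: 0% = growth of vehicle-only control cultures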; conditions: S. cerevisiae sgs1 mutant, active compounds read high
Summary of the method: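 Each compound was added to cultures of the altered yeast strain. Growth was recorded, and inhibition was derived by comparison with vehicle controls.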

[16] = at 5.0 µM (retest, dose inferred, filed as 0.5)
[17] = at 50.0 µM (retest, dose inferred, filed as 5.0)

Measured: growth inhibition

CC(C)CCC[C@@H](C)[C@H]1CC[C@H]2[C@@H]3CC[C@H]4C[C@H](N)CC[C@]4(C)[C@H]3CC[C@]12C
inactive: [1]; [16] -9% | [1]; at 11.0 µM -2% | [1]; at 33.0 µM -2% | [1]; [17] -12% | [1]; at 50.0 µM 46.2% | [1]; at 100.0 µM -3% | [2]; [16] -9% | [2]; [17] 53% | [2]; at 50.0 µM -1.6% | [3]; at 1.2 µM -7% | [3]; at 3.7 µM -5% | [3]; at 11.0 µM -4% | [3]; at 33.0 µM -16% | [3]; at 100.0 µM -7% | [4]; [16] -10% | [4]; [17] -3% | [4]; at 50.0 µM 19.2% | [5]; at 1.2 µM -2% | [5]; at 3.7 µM -4% | [5]; [16] -3% | [5]; at 11.0 µM -6% | [5]; at 33.0 µM -4% | [5]; [17] 52% | [5]; at 50.0 µM 15.1% | [5]; at 100.0 µM -2% | [6]; at 1.2 µM 8% | [6]; at 3.7 µM -8% | [6]; at 11.0 µM 6% | [6]; at 33.0 µM -4% | [6]; at 100.0 µM 5% | [7]; at 1.2 µM -2% | [7]; at 3.7 µM -2% | [7]; at 11.0 µM -4% | [7]; at 33.0 µM -7% | [7]; at 100.0 µM -3% | [8]; [16] 2% | [8]; [17] 55% | [8]; at 50.0 µM 39.9% | [9]; at 1.2 µM -1% | [9]; at 3.7 µM 0% | [9]; at 11.0 µM 3% | [9]; at 33.0 µM -6% | [9]; at 100.0 µM 3%

CC1CCC(C2=CSC3CCCCC3N2)CC1 (stereo unspecified)
active: [10]; at 100.0 µM 78% | [12]; at 100.0 µM 71% | [13]; at 100.0 µM 91% | [14]; at 100.0 µM 74% | [1]; [17] 71% | [1]; at 100.0 µM 80% | [5]; [17] 84% | [5]; at 100.0 µM 73% | [6]; at 100.0 µM 74% | [7]; at 100.0 µM 74% | [8]; [17] 85%
inactive: [10]; at 1.2 µM 21% | [10]; at 3.7 µM 21% | [10]; at 11.0 µM 21% | [10]; at 33.0 µM 37% | [11]; at 1.2 µM 14% | [11]; at 3.7 µM -2% | [11]; at 11.0 µM 3% | [11]; at 33.0 µM 31% | [11]; at 100.0 µM 65% | [12]; at 1.2 µM 1% | [12]; at 3.7 µM -14% | [12]; at 11.0 µM -8% | [12]; at 33.0 µM 14% | [13]; at 1.2 µM -1% | [13]; at 3.7 µM 4% | [13]; at 11.0 µM 9% | [13]; at 33.0 µM 32% | [14]; at 1.2 µM 16% | [14]; at 3.7 µM 23% | [14]; [16] 17% | [14]; at 11.0 µM 20% | [14]; at 33.0 µM 37% | [14]; [17] 13% | [14]; at 50.0 µM 43% | [1]; at 1.2 µM -36% | [1]; at 3.7 µM 5% | [1]; [16] -6% | [1]; at 11.0 µM 3% | [1]; at 33.0 µM 14% | [1]; at 50.0 µM 56.5% | [2]; [16] -4% | [2]; [17] 28% | [2]; at 50.0 µM 51.1% | [3]; at 1.2 µM -3% | [3]; at 3.7 µM 13% | [3]; at 11.0 µM 0% | [3]; at 33.0 µM 22% | [3]; at 100.0 µM 45% | [4]; [16] 32% | [4]; [17] 42% | [4]; at 50.0 µM 11.6% | [5]; at 1.2 µM 5% | [5]; at 3.7 µM -4% | [5]; [16] 42% | [5]; at 11.0 µM 5% | [5]; at 33.0 µM 29% | [5]; at 50.0 µM 66% | [6]; at 1.2 µM -8% | [6]; at 3.7 µM -3% | [6]; at 11.0 µM -4% | [6]; at 33.0 µM 19% | [7]; at 1.2 µM 6% | [7]; at 3.7 µM 4% | [7]; at 11.0 µM 11% | [7]; at 33.0 µM 28% | [15]; at 1.2 µM 15% | [15]; at 3.7 µM 5% | [15]; at 11.0 µM 14% | [15]; at 33.0 µM 35% | [15]; at 100.0 µM 67% | [8]; [16] 7% | [8]; at 50.0 µM 38.8%
